Assay outcomes from PubChem.
MITF inh: MITF inhibition; AID 2240; 0.28% of 37,000 active; inhibition, % (concentration not given with the values); TRPM1 promoter luciferase, luminescence, 24 h; in the data active = inhibition above about 85%;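 also: human melanocyte line stably carrying TRPM1 promoter luciferase reporter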
NOMO-1 viab: STK33 inhibitor candidate reducing NOMO-1 cell viability; inhibition, % (no concentration beside the values); NOMO-1 AML viability, CellTiter-Glo luminescence, 72 h; AID 2330; 7.5% of 37,000 active; in the data active = inhibition above about 80%
p53 PUMA act: mutant p53 pathway reactivation. AID 624151. activation, % at 9.98 µM. 1.5% of 28,000 active. SW480 PUMA-promoter luciferase; in the data active = activation above about 52%
STK33 inh: blocks human STK33 kinase activity; Q9BYT3; ADP-Glo luminescence, MBP substrate; inhibition, % at 12.5 µM; 0.44% of 27,000 active; in the data active = inhibition above about 20%
Target sequence (Q9BYT3 whole entry, looked up): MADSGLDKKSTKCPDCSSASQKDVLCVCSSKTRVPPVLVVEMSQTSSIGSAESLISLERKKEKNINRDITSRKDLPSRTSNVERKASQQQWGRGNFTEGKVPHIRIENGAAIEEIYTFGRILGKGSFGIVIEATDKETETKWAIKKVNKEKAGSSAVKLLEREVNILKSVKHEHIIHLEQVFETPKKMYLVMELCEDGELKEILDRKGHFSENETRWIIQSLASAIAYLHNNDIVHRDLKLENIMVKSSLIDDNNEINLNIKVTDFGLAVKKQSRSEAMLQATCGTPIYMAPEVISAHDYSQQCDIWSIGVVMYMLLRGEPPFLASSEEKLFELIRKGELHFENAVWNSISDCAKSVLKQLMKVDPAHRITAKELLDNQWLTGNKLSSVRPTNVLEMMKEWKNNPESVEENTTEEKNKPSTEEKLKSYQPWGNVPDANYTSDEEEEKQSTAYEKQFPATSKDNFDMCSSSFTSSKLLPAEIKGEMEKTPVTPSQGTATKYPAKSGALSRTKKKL
An asterisk follows results filed as active; ? = inconclusive; / = not tested or not shown. This is one part of a sample in which hits are shown more often than they occur.

SMILES	MITF inh	NOMO-1 viab	p53 PUMA act	STK33 inh
Cc1cccc(NC(=O)CSc2n[nH]c(-c3ccccc3)n2)c1	-2	-11	-4	1
CN1CCN(C(CC(=O)Nc2cccc([N+](=O)[O-])c2)C(=O)O)CC1 (configuration not stated)	/	/	9	1
CC(C)C(=O)Nc1ccc(C(=O)NCc2ccco2)cc1	-8	8	16	0
Cc1ccccc1OCC(=O)Nc1cccc(-c2nc3ccccc3s2)c1	-1	-17	79*	1
COc1ccc(NC(=O)CSc2nc(-c3ccccc3)cc(C(F)(F)F)n2)c([N+](=O)[O-])c1	4	13	10	-1
CCCCCCC/C=C/C(=O)CCc1ccc(O)c(OC)c1	5	116*	-9	-8
C[C@H]1CN([C@@H](C)CO)C(=O)c2cccc(NS(=O)(=O)c3ccc(Cl)cc3)c2O[C@H]1CN(C)Cc1ccc(-c2ccccc2)cc1	11	84*	/	/
O=C1/C(=C/c2ccc3ccccc3c2)COc2ccccc21	-48	113*	/	6
Cc1ccc(NC(=O)CSC2CC(=O)N(c3ccc(Br)cc3)C2=O)cc1Cl (configuration not stated)	-4	8	1	2
O=C(c1cccc2ccccc12)N1CCc2ccccc21	55	43	/	/
O=S(=O)(Nc1ncccn1)c1ccc(NC(=S)Nc2ccc3c(c2)CCC3)cc1	-8	0	19	-5
Cc1nc(-c2cc(C#N)c(SCCNS(=O)(=O)c3ccc(C(C)(C)C)cc3)nc2C)cs1	7	52	/	/
O=C1c2ccccc2C(=O)N1CCc1nc(-c2ccccn2)no1	-41	-10	18	1
COc1ccc(NC(=O)Nc2ccc3c(c2)C(=O)N([C@@H](C)CO)C[C@H](C)[C@H](CN(C)Cc2ccncc2)O3)cc1	5	103*	/	-6
COc1ccc(NC(=O)CSc2ncnc3sc(-c4ccccc4)cc23)c([N+](=O)[O-])c1	33	1	-5	1
CC(C)(C)c1cc(C(F)(F)F)c(C#N)c(SCC(=O)Nc2sc3c(c2C#N)CCCC3)n1	22	97*	-29	-1
Cc1ccc(-c2nn(CC(=O)Nc3ccc(C)cc3C)c(=O)c3ccccc23)cc1	12	111*	-42	0
O=C(NC=Nc1cccnc1)c1cccc(COCC(F)(F)F)c1	/	/	10	/
O=C1c2ccccc2C(=O)N1CCCSc1nccn1-c1cc(Cl)ccc1Cl	/	/	-5	/
C[C@H]1CN([C@@H](C)CO)C(=O)c2cccc(NC(=O)c3ccc(-c4nccs4)cc3)c2O[C@H]1CN(C)Cc1ccc(Oc2ccccc2)cc1	-18	64	/	/
CN(CCO)C(=O)c1ccc2c(c1)C(=O)c1ccccc1-2	-3	1	/	/
C[C@H]1CN([C@@H](C)CO)C(=O)Cc2cc(NC(=O)C3CC3)ccc2O[C@H]1CN(C)Cc1ccc(C(=O)Nc2ccccc2N)cc1	15	128*	/	/
CC1(C)Cc2nc3sc4c(SCC(=O)NCc5ccccc5)ncnc4c3cc2CO1	-2	119*	-41	1
CC(C)S(=O)(=O)c1csc(NC(=O)N2CCCCC2)c1Cl	0	-4	/	/
COc1ccc(CCNS(=O)(=O)c2ccc(OC)c(Cl)c2Cl)cc1OC	-5	16	-12	4
SMILES	MITF inh	NOMO-1 viab	p53 PUMA act	STK33 inh
O=C(CN(C1CCCCC1)S(=O)(=O)c1ccc(Br)cc1)Nc1c(F)cccc1F	25	14	-5	-1
Cc1cc(Cl)ccc1NC(=O)CNS(=O)(=O)c1ccc(Br)cc1	-2	-13	17	-3
Cc1cccc(NC(c2ccc(C)s2)c2ccc3ccc(C)nc3c2O)n1 (configuration not stated)	/	/	2	1
CCSC1=N/C(=C\c2cccc(F)c2)C(=O)S1	8	45	/	/
C=CCN1CCc2c(cc(O)c(O)c2Cl)C(c2ccccc2)C1 (configuration not stated)	3	117*	-14	0
C[C@H]1CN([C@@H](C)CO)C(=O)c2cccc(NC(=O)CCCCCC(=O)Nc3ccccc3N)c2O[C@H]1CN(C)S(=O)(=O)c1ccc(Cl)cc1	42	115*	/	/
CCN(CC)C(=S)SSC(=S)N(CC)CC	10	141*	/	-4
Cc1cc(OCC(=O)Nc2cccc(-c3nc4ccccc4o3)c2C)cc(C)c1Cl	64	?	-4	3
COC(=O)c1cc(NC(=O)CSC2=NCCS2)cc(C(=O)OC)c1	-18	93*	2	0
C=CCSc1n[nH]c(-c2ccc(C(F)(F)F)cc2)n1	/	/	111*	/
O=C(c1ccc(Br)cc1)C(C(=O)N1CCCCC1)n1ccccc1=O (configuration not stated)	-4	10	/	/
COc1ccc(OCC(=O)Nc2cccc(-c3cnc4ccccc4n3)c2)cc1	-90	16	92*	13
CCOC(=O)COc1c(C#N)sc2c1c(=O)n(-c1ccccc1)c(=S)n2-c1ccccc1	-4	112*	/	/
Cc1cc2nc(SCc3ccccc3C#N)[nH]c2cc1C	-152	13	68*	0
COc1cc2c(c(N)c1OC)C(=O)/C(=C/c1cc(C)c(O)c(C)c1)C2	-1	97*	-2	6
COC(=O)Nc1nc2ccc(C(=O)c3cccs3)cc2[nH]1	7	94*	/	22*
C[C@@H]1CN([C@H](C)CO)C(=O)c2cc(NC(=O)Nc3ccc(C(F)(F)F)cc3)ccc2O[C@@H]1CN(C)Cc1ccc(C(=O)Nc2ccccc2N)cc1	-22	102*	/	/
COc1cc(O)c2c(=O)c(O[C@@H]3O[C@H](CO[C@@H]4O[C@@H](C)[C@H](O)[C@@H](O)[C@H]4O)[C@@H](O)[C@H](O)[C@H]3O)c(-c3ccc(O)c(O)c3)oc2c1	/	/	8	7
C[C@@H]1CN([C@H](C)CO)C(=O)c2cccc(NC(=O)C3CCCCC3)c2O[C@@H]1CN(C)Cc1ccc(Cl)c(Cl)c1	6	53	/	/
COc1ccc(CN2C(=O)C(O)(CC(=O)c3ccc(C)s3)c3ccccc32)cc1OC (configuration not stated)	17	114*	9	0
Fc1cccc(Cl)c1CSC1=NCCN1	17	136*	/	/
